Test results from PubChem BioAssay (NCI).
This is part of a sample that, as a whole, favours compounds with a hit. Of some 83,000 tested, about 20% had one in any assay.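 Interpretation: 100, growth as untreated; towards 0, rising growth inhibition; 0, no net growth; 0 to -100, cell death. Compounds scoring below 10 were considered active.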 Unmarked numbers belong to inactive results. Active and inactive are the calls of the source.

The molecules below were run on T-47D breast (assay: NCI-60 one-dose screen, 48 h (100 = growth as untreated, 0 = no growth, -100 = all killed)). Settings: 10 µM unless noted.
Experimental: Growth inhibition of the T-47D human tumor cell line is measured as a screen for anti-cancer activity. Cells are grown in 96 well plates and exposed to the test compound for 48 hours. Compounds are tested at a single concentration, which is 10^-5 M for most compounds. The reported endpoint is percent growth (GI% or GIPRCNT), where numbers from 0 - 100% represent growth inhibition, and numbers from -100% - 0 represent cell death. For example, a value of 40 represents 60% growth inhibition. A value of 0 means no net growth occurred over the course of the experiment. A value of -40 indicates 40% of cells at the beginning of the experiment died by the end of the experiment. A value of -100 means all cells are dead at the end of the experiment.
NCI-60 Human Tumor Cell Lines Screen was performed using the standard one-dose NCI protocol, which is described in more detail at https://dtp.cancer.gov/discovery_development/nci-60/default.htm.
Compounds with GIPRCNT values below 10 were considered active. Activity score was based on GIPRCNT using the following formula: […]
Score is 0 for GIPRCNT values of 100 or above, 50 for GIPRCNT values of 0, and 100 for GIPRCNT values of -100.
With `CC1=Nc2cnc(Nc3ccc(OCCN4CCCC4)cc3)nc2Nc2ccccc21` the growth was 61.1%. In the case of `Cc1ccc(Cc2cnc(NC(=O)c3cc(Br)cs3)s2)cc1`, the growth was 44.4%. With `N#C/C(=C\c1ccc(Br)cc1)n1nnc2ccc(F)cc21` the growth was 8.46% (active). `COc1ccc(-c2ccc3cnc4sc(-c5ccc(OC)cc5)nc4c3n2)cc1` gave a growth of 76.3%. For `O=C(/C=C/c1ccccc1)c1cccc(OCCCOc2cccc(C(=O)/C=C/c3ccccc3)c2)c1`, the growth was 72.1%. Work on `OCCNCCCOc1ccc2ncnc(Nc3ccc(Oc4cccc(C(F)(F)F)c4)c(Cl)c3)c2c1` yielded a growth of 38.7%. With `CCCCCCCCCCCCCCCC(N)c1ccccc1` (stereo not given) the growth was 33.5%. In the case of `Fc1ccc(-c2nn(-c3ccccc3)cc2-c2nc3ccccc3o2)cc1`, the growth was 44.6%. Work on `C=C1C(=O)O[C@H]2[C@H]1CC/C(COC(=O)NCc1cc[nH]c1)=C\CC[C@@]1(C)O[C@@H]21` yielded a growth of 69.5%. Work on `Nc1c(C(=O)Nc2ccccc2Cl)sc2nc3c(cc12)C(O)CCC3` (stereo not given) yielded a growth of 38.6%. For `COc1ccc(-c2nn(-c3ccccc3)cc2/C=C2/SC(=S)N(C)C2=O)cc1`, the growth was 35.1%. Molecule `CC1Cc2c(Cl)ncnc2N(C)c2ccc(F)cc21` (stereo not given) has a growth of 92.5%. Molecule `CC(C)(C)c1cc(-c2nc3ccc(N4CCN(S(C)(=O)=O)CC4)cc3[nH]2)cc(C(C)(C)C)c1O` has a growth of 76.6%. In the case of `COc1ccc(C(=O)Nc2cccc(C3CC(=O)c4c(cc(OC)c(OC)c4OC)O3)c2)cc1` (stereo not given), the growth was 7.66% (active). `CN([O-])c1nc(N(C)[O-])nc(N2CCOCC2)n1.CN([O-])c1nc(N(C)[OH2+])nc(N2CCOCC2)n1.[Fe+3]` was tested, and the growth was 93% [100 µM]. Molecule `S=C1CCSC(=S)N1CCCN1C(=S)CCSC1=S` has a growth of 35%. Molecule `COc1ccc(-c2cc(-c3ccc(Cl)cc3)c(C#N)c(=O)n2CCCCC(=O)Nc2ccccc2N)cc1` has a growth of 37.5%. `CC(=O)[C@@H]1CCC=C2CC[C@]3(C)[C@@H](CC[C@@H]4[C@@]5(C)CCCNC(C)(C)[C@@H]5CC[C@]43C)[C@H]21` showed a growth of 33.9%. `Cn1cc(-c2csc(-c3ccc(Cl)cc3)n2)c2cccnc21` was tested, and the growth was -23.5% [100 µM] (active). In the case of `COc1ccc(-c2nc3c(c(-c4ccccc4)nn3-c3ccccc3)c(-c3ccc(N4CCOCC4)cc3)c2C#N)cc1`, the growth was 94.3%. With `Cc1ccc(/C=C2\CN(C(=O)OC(C)(C)C)C/C(=C\c3ccc(C)cc3)C2=O)cc1` the growth was 61.1%. `CC1=NN(c2nc(SCC(=O)Nc3nc4ccc(C)cc4s3)nc(-c3ccccc3)c2C#N)C(=O)C1` was tested, and the growth was 91.3%. For `O=C(Cn1c(=O)sc2nc3ccccc3nc21)Nc1ncc(Cc2cccc(Cl)c2Cl)s1`, the growth was 81.6%. In the case of `CCc1ccc(C(=O)/C=C/C23c4ccccc4C(c4ccccc42)C2C(=O)NC(=O)C23)cc1` (stereo not given), the growth was 21.9%. Work on `O=C1Nc2ccc(I)cc2C1=O` yielded a growth of 106%. `COc1ccc(-c2cn(-c3cc(OC)c(OC)c(OC)c3)c(=O)n2C(C)=O)cc1` showed a growth of 73.9%. In the case of `CCC(=C(c1ccc(OCCN2CCCC2)cc1)c1ccc(OCCN2CCCC2)cc1)c1ccc(Cl)cc1`, the growth was -41.6% (active). In the case of `CCOC(=O)c1c2c(n3ccc(C)cc13)C(=O)c1ccccc1C2=O`, the growth was 92.7%. Work on `C=C1C(=O)O[C@H]2[C@H]1CC/C(COC(=O)CSCCSCC(=O)OC/C1=C/CC[C@@]3(C)O[C@H]3[C@H]3OC(=O)C(=C)[C@@H]3CC1)=C\CC[C@@]1(C)O[C@@H]21` yielded a growth of 29.5%. Work on `COC(=O)c1cc(-c2ccccc2)[nH]c1N/N=C/c1c(Cl)cccc1Cl` yielded a growth of 38.5%. For `Clc1ccc(Nc2nnc(COc3ccccc3)c3ccccc23)cc1`, the growth was -5.86% (active). With `C1=CN2CC(c3ccccc3)=NNC2c2ccccc21` (stereo not given) the growth was 88.7%. With `Clc1ccc2c(c1)N(c1ncnc3ccc(-c4cnc5[nH]ncc5c4)cc13)CC2` the growth was 0.466% (active). `O=C1Nc2ccccc2/C1=C\c1nc(-c2ccccc2F)n2ccccc12` gave a growth of 21.2%. Work on `CCN(CC)c1nc(SCc2ccccc2Cl)ncc1C` yielded a growth of 86.3%. `N#Cc1nc(-c2ccccc2)oc1S(=O)(=O)N1CCOCC1` showed a growth of 65.4%. `CN(C)CCCC1(c2ccc(F)cc2)OCc2cc(-c3cncc4ccccc34)ccc21` (stereo not given) gave a growth of 55.9%. `CN(C)CCNC(=O)c1cccc(-c2cnc3ccc(-c4ccc5c(c4)OCO5)nn23)c1` showed a growth of 75.2%. For `CCCCCCCCn1ccc2cc(NC(=O)Cn3cc(CN4CCCCC4)nn3)ccc21`, the growth was -14.1% (active). `Cc1ccccc1Cn1cnc2ccc(-c3cc(NC(=O)c4ccc(NC5CCN(C)CC5)cc4)n[nH]3)cc21` gave a growth of 92.2%.
